The record followed here is PubChem BioAssay AID652054 (National Center for Advancing Translational Sciences (NCATS), 2013).

In all, about 360,000 compounds went through this assay and about 9,100 (2.5%) were called active. Inconclusive results (about 4%) are left out. Cut-off read from the data, not from the text of the source: active = max response below about -50%; inconclusive = no clear call, values can overlap the other calls; inactive = above that. The entries come from a sample that favours actives as a whole.
% is set by controls: 0 for no effect and ±100 for the full control effect.

For the assay, the target named is D(3) dopamine receptor (Homo sapiens) (UniProt P35462). The experiment in a line: qHTS of D3 Dopamine Receptor Antagonist: qHTS. The note with it: D3R cells, DiscoveRx beta-arrestin luminescence, antagonist mode; stronger effect = lower value. The text has this: D3 DARs represent a very important target for the treatment of several neuropsychiatric disorders. Indeed, one of the most promising therapeutic applications for the D3 DAR is in the area of addiction and related disorders. […] These findings have been observed with a number of addictive substances including cocaine, amphetamine, nicotine, and alcohol. […] Antagonism of the D3 DAR may also be therapeutic in the treatment of schizophrenia or psychosis. […] Since the D3 DAR is expressed in areas of the CNS associated with the control of mood and emotion, it has been hypothesized that selective antagonism of the D3 DAR may be effective in treating psychosis without inducing the motor side effects typically seen with D2 DAR antagonists.
D(3) dopamine receptor (Homo sapiens), sequence (P35462 whole entry, looked up): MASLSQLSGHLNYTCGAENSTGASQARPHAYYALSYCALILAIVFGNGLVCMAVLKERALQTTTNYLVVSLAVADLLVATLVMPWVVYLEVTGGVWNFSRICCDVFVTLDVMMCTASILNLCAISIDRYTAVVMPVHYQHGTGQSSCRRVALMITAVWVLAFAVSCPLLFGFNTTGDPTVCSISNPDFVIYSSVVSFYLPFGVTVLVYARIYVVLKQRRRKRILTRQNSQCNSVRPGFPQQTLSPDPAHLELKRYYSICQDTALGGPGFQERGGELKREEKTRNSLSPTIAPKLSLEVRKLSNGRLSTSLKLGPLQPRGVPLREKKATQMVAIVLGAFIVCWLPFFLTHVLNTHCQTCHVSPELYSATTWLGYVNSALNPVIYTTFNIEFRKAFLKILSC
This part of the project aims to discover novel antagonist.
NIH Chemical Genomics Center [NCGC]
NIH Molecular Libraries Probe Centers Network [MLPCN]
Assay Submitter (PI): David Sibley, NINDS
Freshly passaged cells are plated in 1536 well white, solid bottom plates at a density of 1500 cells/well in 3microl of complete media. After an overnight incubation at 37 degrees C in 5% CO2, cells are loaded with 23nl of test compound from the compound library (as well as dopamine controls) using a 1536 pintool and incubated at 37 degrees C for 90 minutes. Two microliters of DiscoveRx reagent is then added to all cells, and they are incubated for an additional 30 - 60 minutes at room temperature. Following incubation, luminescence is measured on a ViewLux CCD-based luminometer reader using a 20 sec exposure time.
A general note: In qHTS, concentration-response curves come from the screen itself.
With `c1cncc(CNC2=NCCC2)c1`, the max response, negative = inhibition was -0.0969% (inactive).

`CCOc1cccc(=NC2CCCCC2)c2c(C)[nH]c(C)c12`: the max response, negative = inhibition is 13.5% (inactive).

In the case of `COc1ccc(-n2nnnc2C(c2cccc3ccccc23)N2CCC(n3c(=O)[nH]c4ccccc43)CC2)cc1` (configuration not stated), the max response, negative = inhibition is 117% (inactive).

For the compound `CCN1CCN(C(=O)Cc2coc3cc(C)cc(C)c23)CC1`, the max response, negative = inhibition is -9.21% (inactive).

For the compound `CC(=O)N1CN2CN(C(C)=O)CC(C(=O)c3ccc(Br)cc3)(C2)C1`, the max response, negative = inhibition is 2.09% (inactive).

As for `C[C@]12CC[C@H](O)CC1=C([N+](=O)[O-])CC1C2CC[C@@]2(C)C1CC[C@@H]2O` (some centres not stated), the max response, negative = inhibition was 10.3% (inactive).

On to `CC(=O)C1(O)CCC2C3CCC4=C(Cl)C(=O)CCC4(C)C3CCC21C` (configuration not stated), for which the max response, negative = inhibition is -13.9% (inactive).

With `Fc1ccc(N2CCN(Cc3ccc4c(c3)OCO4)CC2)cc1`, the max response, negative = inhibition is -111% (active).

In the case of `c1ccc(C(CN2CCCCC2)c2ccccc2)cc1`, the max response, negative = inhibition is 5.85% (inactive).

As for `COC(=O)CN(CCCl)P1(=O)OCCCN1CCCl` (configuration not stated), the max response, negative = inhibition was 9.55% (inactive).

Turning to `Cc1ccsc1C(=O)C1CCCN(Cc2ccc(O)cc2)C1` (configuration not stated), the max response, negative = inhibition is -22.3% (inactive).

Regarding `CCOC(=O)C(O)(c1ccc(NC(=O)c2ccco2)c(OC)c1)C(F)(F)F` (configuration not stated), the max response, negative = inhibition was 44% (inactive).

Regarding `Cc1cc(=O)oc2c(C)c(OCC(=O)N3CCN(Cc4ccc5c(c4)OCO5)CC3)ccc12`, the max response, negative = inhibition was 0.853% (inactive).

With `CCOC(=O)[C@]12Cc3ccccc3[C@H]1N(C1CCCCC1)C(=O)c1cc(OC)ccc12`, the max response, negative = inhibition is -14.9% (inactive).

For `COc1ccc2c(c1O)-c1cccc3c1[C@@H](C2)N(C)CC3`, the max response, negative = inhibition was -64.4% (active).

`CCN1CCN(Cc2cc(OC)c3c(c2)OCO3)CC1`: the max response, negative = inhibition was 2.18% (inactive).

`O=P(OC1=CCCCC1)(c1ccccc1)c1ccccc1`: the max response, negative = inhibition was 16.2% (inactive).

Regarding `CC(Cc1ccccc1)NCCC(c1ccccc1)c1ccccc1` (configuration not stated), the max response, negative = inhibition was -75.4% (active).

In the case of `C[C@H]1CN([C@@H](C)CO)C(=O)CCCn2nncc2CO[C@H]1CN(C)C(=O)Oc1cccc2ccccc12`, the max response, negative = inhibition was 27% (inactive).

On to `O=C1NC(=O)C(Cc2ccccc2)C(=O)N1`, for which the max response, negative = inhibition is 4.35% (inactive).

Consider `COC1=C[C@@H]2[C@@H]3Cc4ccc(OC)c(O)c4[C@]2(CCN3C)CC1=O`, for which the max response, negative = inhibition was 2.57% (inactive).

Regarding `CSc1ccc(C(=O)C2CCCN(Cc3ccn[nH]3)C2)cc1` (configuration not stated), the max response, negative = inhibition is 2.56% (inactive).

For the compound `CN1CCC(OC(=O)c2cccc(F)c2)CC1`, the max response, negative = inhibition was -13.8% (inactive).

Consider `CCOC(=O)C1CN(C)CCC1=O` (configuration not stated), for which the max response, negative = inhibition was -50.3% (active).

Turning to `CCOC(=O)CC(SP1(=S)OCC2(CCCCO2)C(C2CCCCO2)O1)C(=O)OCC` (configuration not stated), the max response, negative = inhibition is 0.24% (inactive).

As to `Cc1nc2ccccn2c1P(=S)(N1CCCCC1)N1CCCCC1`, the max response, negative = inhibition is 12% (inactive).

Consider `CN1CCN(Cc2ccccc2C(F)(F)F)CC1`, for which the max response, negative = inhibition was -22.2% (inactive).

On to `Cc1ccc(CN2CCCC(C(=O)c3ccc4c(c3)OCO4)C2)cc1C` (configuration not stated), for which the max response, negative = inhibition was -74.3% (active).

As to `CCC(=O)OC(Cc1ccccc1)(c1ccccc1)C(C)CN(C)C` (configuration not stated), the max response, negative = inhibition is -66% (active).

For the compound `CN(C)CC1Oc2ccccc2OC1(O)c1ccccc1` (configuration not stated), the max response, negative = inhibition was -95.3% (active).

As for `OC(Cn1c2ccccc2c2ccccc21)C[n+]1ccccc1` (configuration not stated), the max response, negative = inhibition is -9.75% (inactive).

For the compound `Cc1cccc(NC(=O)N2CC3CC(C2)c2cccc(=O)n2C3)c1` (configuration not stated), the max response, negative = inhibition is 8.44% (inactive).

On to `COc1ccc(N=Cc2c(O)n(C)c(=O)[nH]c2=O)cc1`, for which the max response, negative = inhibition was -8.25% (inactive).

Turning to `COC(=O)C[C@H]1CC[C@H]2NC[C@@H](O)COC[C@@H]2O1`, the max response, negative = inhibition is 0.0579% (inactive).

Regarding `c1cncc(CNCCc2c[nH]c3ccccc23)c1`, the max response, negative = inhibition was 14.8% (inactive).

Consider `CCC(=O)CC(c1ccc([N+](=O)[O-])cc1)c1c(O)c2ccccc2oc1=O` (configuration not stated), for which the max response, negative = inhibition is -88.6% (active).

As for `O=c1[nH]c2ccccc2n1C1CCN(C(c2ccccc2)c2nnnn2Cc2ccccc2)CC1` (configuration not stated), the max response, negative = inhibition is 71.4% (inactive).

For `CCn1cc(CN2CCCC(C(=O)c3cccc(C(F)(F)F)c3)C2)cn1` (configuration not stated), the max response, negative = inhibition was -84.1% (active).

On to `Cc1ccc(C2CN(C)CC2C(=O)c2ccc(F)cc2)cc1` (configuration not stated), for which the max response, negative = inhibition is -102% (active).

As for `CC(C)c1ccc(OCC(=O)N2CCN(C)CC2)c(Br)c1`, the max response, negative = inhibition was -52% (active).

Regarding `Fc1ccc(C2N3CCCN23)cc1` (configuration not stated), the max response, negative = inhibition was 17.3% (inactive).

As for `COc1cc(C(c2c(O)c3ccccc3oc2=O)c2c(C)n(C)n(-c3ccccc3)c2=O)ccc1O` (configuration not stated), the max response, negative = inhibition was 9.1% (inactive).

Turning to `CCC1(CC(C)c2ccccc2)C(=O)NC(=O)NC1=O` (configuration not stated), the max response, negative = inhibition was 6.61% (inactive).

Regarding `O=C(N/N=C/c1c(O)n(C2CC2)c(=S)[nH]c1=O)c1ccccc1`, the max response, negative = inhibition was -25.4% (inactive).

Regarding `CC(C)c1ccc(OCC(=O)N2CCCN(C)CC2)cc1`, the max response, negative = inhibition was -7.58% (inactive).

In the case of `Cn1cc(C(=O)OCC(=O)N2CCCC2)c2ccccc21`, the max response, negative = inhibition is 0% (inactive).

As to `COc1ccc(C2C=C(C)Oc3c2c(=O)oc2ccccc32)cc1OC` (configuration not stated), the max response, negative = inhibition was 1.55% (inactive).

On to `Cc1nc2nc(C)c(CCC(=O)N3CCC4(CC3)OCCO4)c(C)n2n1`, for which the max response, negative = inhibition is -10.8% (inactive).

As to `O=c1[nH]c2ccccc2n1C1CCN(C(c2ccnc3ccccc23)c2nnnn2Cc2ccccc2)CC1` (configuration not stated), the max response, negative = inhibition was 9.58% (inactive).

Turning to `CN1CCN(C(=O)COc2ccc(C(C)(C)C)cc2Br)CC1`, the max response, negative = inhibition was 0% (inactive).

As for `Cc1ccc(Cn2nnnc2CN2CCC(n3nnc4ccccc43)CC2)cc1`, the max response, negative = inhibition was -69% (active).

Regarding `Clc1cccc(Cl)c1Cl`, the max response, negative = inhibition was -21.5% (inactive).

On to `Oc1cc2c(cc1CN1CCN(c3ccccc3)CC1)OCO2`, for which the max response, negative = inhibition is -71.5% (active).

Turning to `CC(C)CN1Cc2cc(N3CCCCC3)ccc2-n2nncc2C1`, the max response, negative = inhibition is -13.6% (inactive).

With `COc1ccccc1CN1CCN(C(=O)Cc2ccccc2)CC1`, the max response, negative = inhibition was -24% (inactive).

Turning to `COc1ccc(C(=O)C2CCCN(Cc3ccc(C)s3)C2)cc1OC` (configuration not stated), the max response, negative = inhibition was 1.99% (inactive).

For `COC(=O)C1=C(c2ccc(OCc3ccccc3)cc2)C[C@@H]2CC[C@H]1N2C(=O)NCc1ccc(Cl)cc1`, the max response, negative = inhibition was -2.39% (inactive).

Turning to `O=C(O)C1CSC(c2cccnc2)N1` (configuration not stated), the max response, negative = inhibition is -75.1% (active).

For `CCC/C(=N\O)c1c[nH]c2ccccc12`, the max response, negative = inhibition was -19.7% (inactive).

Turning to `Clc1ccc2nc3c(c(-c4ccccc4)c2c1)CNCC3`, the max response, negative = inhibition was -1.49% (inactive).

In the case of `Cc1ccc(Cn2c(C)c3cnn(CC(=O)N4CCC5(CC4)OCCO5)c(=O)c3c2C)cc1`, the max response, negative = inhibition was 3.94% (inactive).

As to `Nc1ccc(C(=O)N/N=C2/CN3CCC2CC3)cc1`, the max response, negative = inhibition was -6.03% (inactive).
